Measurements as given in the supplement of paper PMC10849652.
Of roughly 8,800 targets only a part is listed; those with a hit were picked by preference. About 0.5% of all pairs of compound and target were hits. A number with no mark means an inactive call.

Tests used:
Experiment in all cases: log2 fold change, soluble protein after heating vs DMSO (PISA); higher = thermal stabilisation; K562 lysate, 10 uM; active = over 0.2 and 3.5 SD of the protein, either way, in both replicates (recomputed)
[1] = compound: C#Cc1cccc(Nc2ncnc3cc(OCCOC)c(OCCOC)cc23)c1 [erlotinib]
How it was run: (§1)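 Following dounce homogenisation of K562 pellets in PBS pH 7.4 with 1 mM MgCl2, crude extract at 1 mg/mL protein was incubated for 30 min with 10 μM compound. Aliquots were then heated for 3 min over 48°C-58°C and pooled, NP-40 was added to 0.5% at 4°C, and soluble protein was recovered as the supernatant at 21,000xg for 90 min. Channel-sum-equalised TMTpro 16plex LC-MS/MS quantified this protein. Each value, from duplicates, is a log-two fold change in thermal stability relative to solvent controls.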

[2] = compound: C/C(=N\NC(=O)C1=CC(=CC=C1)S(=O)(=O)N2CCOCC2)/C3=C(C=CC(=C3)Cl)O
How it was run: as §1

[3] = compound: C1=CC(=CC=C1C2=NC3=C(N2)C=C(C=C3)C(=O)N)OC4=CC=C(C=C4)Cl
How it was run: as §1

[4] = compound: C1=CC2=C(C=CC(=C2)/C=C\3/C(=O)NC(=NCC4=CC=CS4)S3)N=C1
How it was run: as §1

[5] = compound: C1=CC2=NC=CN=C2C=C1/C=C/3\C(=O)NC(=O)S3
How it was run: as §1

[6] = compound: C1=CC=C(C=C1)C2=NC(=C(N2)C3=CC=NC=C3)C4=CC(=C(C=C4)Cl)O
How it was run: as §1

[7] = compound: C1=CC=C2C(=C1)C3=NNC4=CC=CC(=C43)C2=O
How it was run: as §1

[8] = compound: C1CCN(C1)C(=O)NC2=CC=CC(=C2)NC3=NC=C(C(=N3)NCCC4=CN=CN4)Br
How it was run: as §1

[9] = compound: C1CN(CCC1(CC2=CC=C(C=C2)Cl)N)C3=NC=NC4=C3C=CN4
How it was run: as §1

[10] = compound: C1COCCN1CCN2C3=CC=CC=C3N=C2NC(=O)C4=CC(=CC=C4)[N+](=O)[O-] [IRAK-1-4 Inhibitor I]
How it was run: as §1

Sequence of UniProt P51116 (P51116 whole entry, looked up): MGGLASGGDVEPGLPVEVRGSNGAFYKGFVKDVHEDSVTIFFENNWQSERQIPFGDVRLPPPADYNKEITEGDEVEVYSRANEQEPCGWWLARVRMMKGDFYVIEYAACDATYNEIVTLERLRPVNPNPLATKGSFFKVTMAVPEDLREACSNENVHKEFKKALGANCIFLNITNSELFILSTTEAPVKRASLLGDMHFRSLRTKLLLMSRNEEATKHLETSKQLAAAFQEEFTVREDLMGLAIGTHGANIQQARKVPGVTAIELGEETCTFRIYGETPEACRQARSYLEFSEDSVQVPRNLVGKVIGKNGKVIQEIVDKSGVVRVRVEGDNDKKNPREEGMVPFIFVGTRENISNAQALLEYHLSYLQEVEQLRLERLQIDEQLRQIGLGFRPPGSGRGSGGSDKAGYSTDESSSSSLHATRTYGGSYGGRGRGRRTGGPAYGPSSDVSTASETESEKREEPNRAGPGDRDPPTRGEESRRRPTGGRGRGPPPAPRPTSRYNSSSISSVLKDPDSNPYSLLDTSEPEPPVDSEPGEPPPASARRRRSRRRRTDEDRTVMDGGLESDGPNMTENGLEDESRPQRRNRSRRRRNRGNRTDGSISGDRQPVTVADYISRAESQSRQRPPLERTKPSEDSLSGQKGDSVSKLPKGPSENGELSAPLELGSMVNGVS
Sequence of UniProt Q92947 (Q92947 whole entry, looked up): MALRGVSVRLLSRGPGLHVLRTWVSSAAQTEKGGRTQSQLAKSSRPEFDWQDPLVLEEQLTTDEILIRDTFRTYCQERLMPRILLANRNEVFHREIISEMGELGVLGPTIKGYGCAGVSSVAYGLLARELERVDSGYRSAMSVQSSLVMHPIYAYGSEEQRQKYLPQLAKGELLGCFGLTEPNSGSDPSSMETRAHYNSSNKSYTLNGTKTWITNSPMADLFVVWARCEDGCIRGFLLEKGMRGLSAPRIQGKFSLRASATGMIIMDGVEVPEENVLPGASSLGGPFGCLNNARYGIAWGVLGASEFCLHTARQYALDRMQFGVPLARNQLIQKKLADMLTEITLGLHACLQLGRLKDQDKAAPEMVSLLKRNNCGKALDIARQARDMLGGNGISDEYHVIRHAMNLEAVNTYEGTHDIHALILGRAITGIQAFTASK
Sequence of UniProt O95571 (O95571 whole entry, looked up): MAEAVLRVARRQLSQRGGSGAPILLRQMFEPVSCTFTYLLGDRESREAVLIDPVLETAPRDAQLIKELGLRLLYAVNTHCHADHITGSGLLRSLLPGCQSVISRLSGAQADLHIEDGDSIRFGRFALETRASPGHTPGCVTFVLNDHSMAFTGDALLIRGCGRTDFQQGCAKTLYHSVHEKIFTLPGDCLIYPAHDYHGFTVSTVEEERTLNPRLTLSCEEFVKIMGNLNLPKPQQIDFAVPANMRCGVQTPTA
Sequence of UniProt Q8NFF5 (Q8NFF5 whole entry, looked up): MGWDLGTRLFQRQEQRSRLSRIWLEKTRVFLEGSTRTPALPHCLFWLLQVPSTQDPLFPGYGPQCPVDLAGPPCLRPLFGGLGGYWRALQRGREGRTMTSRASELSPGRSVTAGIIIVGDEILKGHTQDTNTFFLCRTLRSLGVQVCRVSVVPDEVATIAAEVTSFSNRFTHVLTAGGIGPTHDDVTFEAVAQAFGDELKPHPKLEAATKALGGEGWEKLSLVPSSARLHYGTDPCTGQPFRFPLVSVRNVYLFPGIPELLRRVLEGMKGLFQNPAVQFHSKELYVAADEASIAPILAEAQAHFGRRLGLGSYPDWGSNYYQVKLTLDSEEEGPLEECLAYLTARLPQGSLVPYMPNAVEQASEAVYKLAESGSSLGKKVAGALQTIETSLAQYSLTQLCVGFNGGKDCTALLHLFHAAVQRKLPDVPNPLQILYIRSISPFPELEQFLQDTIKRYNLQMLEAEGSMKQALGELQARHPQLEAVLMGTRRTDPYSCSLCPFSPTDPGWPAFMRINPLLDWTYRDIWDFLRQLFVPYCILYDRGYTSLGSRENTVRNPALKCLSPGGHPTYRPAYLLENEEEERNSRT
Sequence of UniProt Q5T0N5 (Q5T0N5 whole entry, looked up): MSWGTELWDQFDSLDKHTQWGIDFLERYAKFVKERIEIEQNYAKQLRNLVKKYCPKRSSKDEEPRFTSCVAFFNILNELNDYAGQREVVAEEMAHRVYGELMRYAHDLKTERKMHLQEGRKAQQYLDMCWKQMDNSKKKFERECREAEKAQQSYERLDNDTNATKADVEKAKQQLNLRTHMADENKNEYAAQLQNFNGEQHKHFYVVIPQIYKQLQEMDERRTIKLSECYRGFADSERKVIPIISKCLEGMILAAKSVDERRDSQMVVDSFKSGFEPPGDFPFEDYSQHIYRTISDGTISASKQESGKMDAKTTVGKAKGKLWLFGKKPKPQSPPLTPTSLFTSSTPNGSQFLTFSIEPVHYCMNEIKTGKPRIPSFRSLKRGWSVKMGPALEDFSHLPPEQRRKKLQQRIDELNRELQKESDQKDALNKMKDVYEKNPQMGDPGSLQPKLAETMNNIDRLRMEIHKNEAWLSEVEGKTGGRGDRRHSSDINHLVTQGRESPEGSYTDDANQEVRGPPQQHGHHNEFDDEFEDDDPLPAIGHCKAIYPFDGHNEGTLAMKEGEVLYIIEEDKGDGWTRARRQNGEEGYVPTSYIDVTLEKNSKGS
Sequence of UniProt Q9NRY5 (Q9NRY5 whole entry, looked up): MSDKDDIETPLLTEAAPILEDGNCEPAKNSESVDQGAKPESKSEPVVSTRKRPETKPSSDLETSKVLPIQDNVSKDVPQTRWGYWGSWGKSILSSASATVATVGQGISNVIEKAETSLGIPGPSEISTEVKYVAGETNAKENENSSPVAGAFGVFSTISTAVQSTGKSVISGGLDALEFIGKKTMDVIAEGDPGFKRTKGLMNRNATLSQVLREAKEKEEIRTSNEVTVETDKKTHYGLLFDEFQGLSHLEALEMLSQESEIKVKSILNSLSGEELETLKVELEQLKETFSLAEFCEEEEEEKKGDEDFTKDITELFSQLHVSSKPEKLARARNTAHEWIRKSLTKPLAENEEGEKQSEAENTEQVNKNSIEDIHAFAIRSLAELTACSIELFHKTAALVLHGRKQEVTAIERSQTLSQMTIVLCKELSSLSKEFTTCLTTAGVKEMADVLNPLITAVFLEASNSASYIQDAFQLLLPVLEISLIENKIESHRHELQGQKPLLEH
Sequence of UniProt O43768 (O43768 whole entry, looked up): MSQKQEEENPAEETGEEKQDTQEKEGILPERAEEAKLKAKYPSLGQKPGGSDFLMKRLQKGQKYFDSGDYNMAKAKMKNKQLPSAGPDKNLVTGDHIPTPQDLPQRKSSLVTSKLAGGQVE
Sequence of UniProt P41567 (P41567 whole entry, looked up): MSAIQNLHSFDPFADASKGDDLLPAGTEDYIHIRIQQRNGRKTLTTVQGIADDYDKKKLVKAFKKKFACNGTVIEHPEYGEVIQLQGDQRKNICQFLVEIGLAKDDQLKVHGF
Sequence of UniProt P11413 (P11413 whole entry, looked up): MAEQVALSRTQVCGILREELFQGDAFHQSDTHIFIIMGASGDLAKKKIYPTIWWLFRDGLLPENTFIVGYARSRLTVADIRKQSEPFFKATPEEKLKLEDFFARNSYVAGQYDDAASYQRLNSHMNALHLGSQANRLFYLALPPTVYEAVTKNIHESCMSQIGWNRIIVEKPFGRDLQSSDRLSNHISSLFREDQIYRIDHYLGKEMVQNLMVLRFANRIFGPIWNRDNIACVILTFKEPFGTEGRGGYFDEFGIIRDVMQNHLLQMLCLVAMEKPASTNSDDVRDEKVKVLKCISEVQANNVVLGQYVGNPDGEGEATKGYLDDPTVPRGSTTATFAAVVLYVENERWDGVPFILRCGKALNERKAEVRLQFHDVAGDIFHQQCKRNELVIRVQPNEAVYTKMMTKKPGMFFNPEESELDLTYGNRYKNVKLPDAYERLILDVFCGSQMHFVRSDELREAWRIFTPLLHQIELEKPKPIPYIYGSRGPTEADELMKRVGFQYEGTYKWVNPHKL
Sequence of UniProt Q9NPA8 (Q9NPA8 whole entry, looked up): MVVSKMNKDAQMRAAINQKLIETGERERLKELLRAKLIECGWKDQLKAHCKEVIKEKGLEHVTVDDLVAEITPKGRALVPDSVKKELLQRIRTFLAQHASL
Sequence of UniProt Q56P03 (Q56P03 whole entry, looked up): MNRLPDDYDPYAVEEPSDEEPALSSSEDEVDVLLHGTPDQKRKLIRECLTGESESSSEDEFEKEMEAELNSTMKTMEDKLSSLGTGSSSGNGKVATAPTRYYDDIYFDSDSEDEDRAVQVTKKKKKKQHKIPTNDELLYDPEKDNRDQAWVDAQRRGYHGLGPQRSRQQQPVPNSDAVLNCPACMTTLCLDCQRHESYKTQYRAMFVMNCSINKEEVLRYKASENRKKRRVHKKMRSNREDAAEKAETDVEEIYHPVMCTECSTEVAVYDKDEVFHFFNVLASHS
Sequence of UniProt O75477 (O75477 whole entry, looked up): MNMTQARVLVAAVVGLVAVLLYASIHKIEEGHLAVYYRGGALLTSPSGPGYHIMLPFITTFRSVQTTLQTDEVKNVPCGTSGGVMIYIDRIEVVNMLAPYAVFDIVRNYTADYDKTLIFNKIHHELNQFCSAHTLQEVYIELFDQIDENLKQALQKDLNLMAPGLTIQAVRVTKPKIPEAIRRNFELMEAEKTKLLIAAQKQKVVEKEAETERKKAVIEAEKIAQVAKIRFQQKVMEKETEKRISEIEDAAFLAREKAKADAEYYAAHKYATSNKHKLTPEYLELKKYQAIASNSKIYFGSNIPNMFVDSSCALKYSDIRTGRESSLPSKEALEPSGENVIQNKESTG
Sequence of UniProt Q13011 (Q13011 whole entry, looked up): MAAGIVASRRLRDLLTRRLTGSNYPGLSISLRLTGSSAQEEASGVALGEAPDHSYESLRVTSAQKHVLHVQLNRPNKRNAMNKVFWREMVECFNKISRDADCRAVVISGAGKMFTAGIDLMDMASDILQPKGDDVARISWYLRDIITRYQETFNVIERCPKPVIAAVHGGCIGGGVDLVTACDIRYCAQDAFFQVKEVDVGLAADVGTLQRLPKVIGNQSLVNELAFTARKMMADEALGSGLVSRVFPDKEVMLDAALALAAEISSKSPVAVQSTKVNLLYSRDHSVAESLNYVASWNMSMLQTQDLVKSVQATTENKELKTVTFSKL

What does the source list for DYRK1A (UniProt Q13627)?
log2 fold change [1]: -0.061; log2 fold change [2]: -0.057; log2 fold change [3]: -0.004; log2 fold change [4]: 0.186; log2 fold change [5]: 0.175; log2 fold change [6]: 0.016; log2 fold change [7]: 0.084; log2 fold change [8]: -0.008; log2 fold change [9]: -0.034; log2 fold change [10]: -0.046

Which log2 fold change [1] does the source give for ENSA isoform 3 (UniProt O43768) here?
The log2 fold change was -0.034.

What about the log2 fold change [2] of the same target?
The log2 fold change was 0.032.

And the log2 fold change [3]?
The log2 fold change was 0.

And the log2 fold change [4]?
The log2 fold change was -0.013.

And the log2 fold change [5]?
The log2 fold change was -0.047.

And the log2 fold change [6]?
The log2 fold change was -0.459 (active).

And the log2 fold change [7]?
The log2 fold change was 0.013.

And the log2 fold change [8]?
Its log2 fold change is 0.006.

And the log2 fold change [9]?
The log2 fold change was 0.006.

And the log2 fold change [10]?
Its log2 fold change is -0.004.

How did the log2 fold change [1] turn out when FLAD1 (UniProt Q8NFF5) was run?
The log2 fold change was 0.001.

And the log2 fold change [2]?
The log2 fold change was -0.108.

And the log2 fold change [3]?
Its log2 fold change is -0.047.

What about the log2 fold change [4] of the same target?
The log2 fold change was -0.054.

And the log2 fold change [5]?
The log2 fold change was -0.035.

What about the log2 fold change [6] of the same target?
Its log2 fold change is 0.012.

And the log2 fold change [7]?
Its log2 fold change is 0.045.

And the log2 fold change [8]?
Its log2 fold change is -0.028.

And the log2 fold change [9]?
Its log2 fold change is -0.027.

And the log2 fold change [10]?
The log2 fold change was 0.001.

With ECH1 (UniProt Q13011) as the target, how does the log2 fold change [1] read?
The log2 fold change was -0.041.

What about the log2 fold change [2] of the same target?
The log2 fold change was -0.049.

And the log2 fold change [3]?
The log2 fold change was -0.022.

What about the log2 fold change [4] of the same target?
The log2 fold change was 0.002.

What about the log2 fold change [5] of the same target?
Its log2 fold change is -0.022.

What about the log2 fold change [6] of the same target?
Its log2 fold change is 0.499 (active).

What about the log2 fold change [7] of the same target?
The log2 fold change was 0.232.

What about the log2 fold change [8] of the same target?
The log2 fold change was -0.009.

And the log2 fold change [9]?
The log2 fold change was 0.017.

What about the log2 fold change [10] of the same target?
Its log2 fold change is -0.007.

For GAMT (UniProt Q14353), which log2 fold change [1] is on record?
The log2 fold change was 0.018.

And the log2 fold change [2]?
Its log2 fold change is -0.008.

What about the log2 fold change [3] of the same target?
Its log2 fold change is 0.033.

What about the log2 fold change [4] of the same target?
Its log2 fold change is -0.008.

What about the log2 fold change [5] of the same target?
The log2 fold change was -0.01.

And the log2 fold change [6]?
Its log2 fold change is -0.016.

And the log2 fold change [7]?
Its log2 fold change is 0.036.

And the log2 fold change [8]?
Its log2 fold change is 0.035.

And the log2 fold change [9]?
Its log2 fold change is 0.066.

What about the log2 fold change [10] of the same target?
Its log2 fold change is -0.001.

Which results are given for FXR2 (UniProt P51116)?
log2 fold change [1]: 0.018; log2 fold change [2]: 0.026; log2 fold change [3]: -0.01; log2 fold change [4]: -0.042; log2 fold change [5]: 0.022; log2 fold change [6]: -0.029; log2 fold change [7]: -0.092; log2 fold change [8]: -0.085; log2 fold change [9]: 0.003; log2 fold change [10]: -0.075

For ETHE1 (UniProt O95571), which log2 fold change [1] is on record?
The log2 fold change was -0.046.

And the log2 fold change [2]?
Its log2 fold change is -0.01.

And the log2 fold change [3]?
The log2 fold change was 0.039.

What about the log2 fold change [4] of the same target?
The log2 fold change was 0.021.

And the log2 fold change [5]?
Its log2 fold change is 0.034.

And the log2 fold change [6]?
The log2 fold change was -0.007.

What about the log2 fold change [7] of the same target?
Its log2 fold change is 0.012.

And the log2 fold change [8]?
The log2 fold change was -0.046.

And the log2 fold change [9]?
Its log2 fold change is -0.013.

What about the log2 fold change [10] of the same target?
The log2 fold change was -0.044.

GCDH (UniProt Q92947) was tested. Which log2 fold change [1] did it give?
Its log2 fold change is -0.038.

What about the log2 fold change [2] of the same target?
Its log2 fold change is 0.1.

And the log2 fold change [3]?
The log2 fold change was -0.023.

What about the log2 fold change [4] of the same target?
Its log2 fold change is 0.051.

What about the log2 fold change [5] of the same target?
The log2 fold change was 0.089.

What about the log2 fold change [6] of the same target?
The log2 fold change was -0.027.

What about the log2 fold change [7] of the same target?
Its log2 fold change is 0.009.

And the log2 fold change [8]?
Its log2 fold change is 0.

And the log2 fold change [9]?
The log2 fold change was 0.

What about the log2 fold change [10] of the same target?
The log2 fold change was 0.011.

Which log2 fold change [1] does the source give for ERLIN1 (UniProt O75477) here?
Its log2 fold change is -0.031.

What about the log2 fold change [2] of the same target?
Its log2 fold change is 0.123.

What about the log2 fold change [3] of the same target?
Its log2 fold change is -0.17.

What about the log2 fold change [4] of the same target?
The log2 fold change was 0.072.

And the log2 fold change [5]?
The log2 fold change was -0.038.

What about the log2 fold change [6] of the same target?
Its log2 fold change is 0.015.

And the log2 fold change [7]?
Its log2 fold change is -0.02.

What about the log2 fold change [8] of the same target?
The log2 fold change was -0.015.

What about the log2 fold change [9] of the same target?
Its log2 fold change is -0.046.

And the log2 fold change [10]?
The log2 fold change was -0.071.

EAPP (UniProt Q56P03) was tested. Which log2 fold change [1] did it give?
Its log2 fold change is 0.012.

What about the log2 fold change [2] of the same target?
Its log2 fold change is 0.349 (active).

What about the log2 fold change [3] of the same target?
The log2 fold change was 0.018.

And the log2 fold change [4]?
The log2 fold change was 0.098.

And the log2 fold change [5]?
Its log2 fold change is 0.073.

And the log2 fold change [6]?
The log2 fold change was 0.011.

And the log2 fold change [7]?
The log2 fold change was -0.094.

And the log2 fold change [8]?
The log2 fold change was 0.024.

And the log2 fold change [9]?
Its log2 fold change is 0.103.

And the log2 fold change [10]?
Its log2 fold change is -0.014.

Which log2 fold change [1] does the source give for ENY2 (UniProt Q9NPA8) here?
Its log2 fold change is 0.033.

And the log2 fold change [2]?
The log2 fold change was 0.03.

And the log2 fold change [3]?
The log2 fold change was -0.015.

And the log2 fold change [4]?
Its log2 fold change is 0.002.

What about the log2 fold change [5] of the same target?
Its log2 fold change is -0.026.

What about the log2 fold change [6] of the same target?
The log2 fold change was 0.043.

What about the log2 fold change [7] of the same target?
The log2 fold change was 0.081.

And the log2 fold change [8]?
The log2 fold change was 0.104.

And the log2 fold change [9]?
Its log2 fold change is -0.087.

What about the log2 fold change [10] of the same target?
The log2 fold change was -0.019.

For EIF1 (UniProt P41567), which log2 fold change [1] is on record?
The log2 fold change was -0.006.

And the log2 fold change [2]?
The log2 fold change was -0.022.

And the log2 fold change [3]?
Its log2 fold change is 0.063.

What about the log2 fold change [4] of the same target?
The log2 fold change was -0.031.

And the log2 fold change [5]?
The log2 fold change was -0.004.

And the log2 fold change [6]?
Its log2 fold change is 0.044.

What about the log2 fold change [7] of the same target?
Its log2 fold change is 0.011.

And the log2 fold change [8]?
The log2 fold change was -0.027.

And the log2 fold change [9]?
The log2 fold change was -0.023.

And the log2 fold change [10]?
Its log2 fold change is 0.02.

How did the log2 fold change [1] turn out when FNBP1L (UniProt Q5T0N5) was run?
The log2 fold change was 0.015.

What about the log2 fold change [2] of the same target?
The log2 fold change was -0.018.

What about the log2 fold change [3] of the same target?
Its log2 fold change is 0.013.

And the log2 fold change [4]?
Its log2 fold change is 0.031.

What about the log2 fold change [5] of the same target?
The log2 fold change was 0.044.

What about the log2 fold change [6] of the same target?
Its log2 fold change is 0.066.

What about the log2 fold change [7] of the same target?
Its log2 fold change is 0.

What about the log2 fold change [8] of the same target?
The log2 fold change was -0.012.

What about the log2 fold change [9] of the same target?
The log2 fold change was -0.061.

And the log2 fold change [10]?
The log2 fold change was -0.016.

With G6PD isoform 2 (UniProt P11413) as the target, how does the log2 fold change [1] read?
Its log2 fold change is 0.034.

And the log2 fold change [2]?
Its log2 fold change is 0.05.

What about the log2 fold change [3] of the same target?
The log2 fold change was 0.024.

And the log2 fold change [4]?
Its log2 fold change is 0.016.

What about the log2 fold change [5] of the same target?
Its log2 fold change is 0.018.

And the log2 fold change [6]?
Its log2 fold change is -0.001.

What about the log2 fold change [7] of the same target?
Its log2 fold change is -0.002.

What about the log2 fold change [8] of the same target?
Its log2 fold change is 0.006.

And the log2 fold change [9]?
The log2 fold change was 0.011.

What about the log2 fold change [10] of the same target?
Its log2 fold change is 0.001.

For FAM114A2 (UniProt Q9NRY5), which log2 fold change [1] is on record?
The log2 fold change was -0.039.

And the log2 fold change [2]?
Its log2 fold change is -0.068.

And the log2 fold change [3]?
The log2 fold change was 0.141.

What about the log2 fold change [4] of the same target?
The log2 fold change was -0.028.

And the log2 fold change [5]?
Its log2 fold change is -0.1.

And the log2 fold change [6]?
Its log2 fold change is -0.052.

And the log2 fold change [7]?
The log2 fold change was 0.02.

What about the log2 fold change [8] of the same target?
Its log2 fold change is -0.045.

And the log2 fold change [9]?
Its log2 fold change is -0.104.

And the log2 fold change [10]?
The log2 fold change was -0.002.

What does the source list for GABPB1 (UniProt Q06547)?
log2 fold change [1]: -0.004; log2 fold change [2]: 0.033; log2 fold change [3]: 0.012; log2 fold change [4]: 0.028; log2 fold change [5]: 0.035; log2 fold change [6]: 0.016; log2 fold change [7]: -0.009; log2 fold change [8]: 0.026; log2 fold change [9]: -0.008; log2 fold change [10]: -0.042
